Screening data: PubChem BioAssay, National Center for Advancing Translational Sciences (NCATS)
Only some compounds are listed: those with a hit (about 12% of all), similar ones and a draw of the others.
BAZ2B inh: qHTS Assay for Inhibitors of BAZ2B | actives 4.4% (n = 360,000) | AID 504333, 2011 | Potency, µM (titrated, usually from 114 µM), for the others: top-dose activity change, negative = inhibition, hits mostly inhibitors | AlphaScreen BAZ2B-H3K14Ac peptide displacement | Bromodomain adjacent to zinc finger domain protein 2B (Homo sapiens), Q9UIF8; also: % is scaled to controls: 0 for no effect and ±100 for the full control effect; nearly all actives have a fitted effect of over 60% in size
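Compounds, titrated to a top concentration of 110 uM, were incubated 30 min at room temperature with preformed BAZ2B/acetyl-K14 H3 peptide complex (50 nM each). Proximity signal was measured by AlphaScreen after 20 min with beads.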
JMJD2A Tudor: qHTS Assay for Inhibitors of JMJD2A-Tudor Domain; actives 4.4% (n = 390,000); Lysine-specific demethylase 4A (Homo sapiens), O75164; AlphaScreen JMJD2A-Tudor / H3K4me3 peptide binding; Potency, µM (series often up to 114 µM), for the others: at the top dose activity change, negative = inhibition, hits mostly inhibitors; also: % is scaled to controls: 0 for no effect and ±100 for the full control effect; nearly all actives have a fitted effect of over 50% in size
HP1b binding inh: HTS for Inhibitors of HP1-beta Chromodomain Interactions with Methylated Histone Tails. Chromobox protein homolog 1 (Homo sapiens), P83916. AlphaScreen HP1-beta / biotin-H3K9me3 peptide binding. Potency, µM (titrated, usually from 114 µM), for inactives: top-dose activity change, negative = inhibition, most hits filed as inhibitors. actives 0.56% (n = 390,000). AID 540317, 2011; also: nearly all actives have a fitted effect of over 70% in size
Target sequence (P83916 whole entry, looked up): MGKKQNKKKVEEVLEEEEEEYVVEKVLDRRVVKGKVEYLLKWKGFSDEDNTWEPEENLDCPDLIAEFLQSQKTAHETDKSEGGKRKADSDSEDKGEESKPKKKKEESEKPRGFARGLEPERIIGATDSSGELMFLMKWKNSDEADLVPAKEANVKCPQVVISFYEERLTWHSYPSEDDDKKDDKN
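HP1-beta protein (50 nM final) preincubated 30 min at room temperature with biotinylated H3(1-18)K9me3 peptide (50 nM) in PBS pH 7.4, 0.01% Tween-20, then compound added for 30 min. AlphaScreen streptavidin donor/nickel chelate acceptor beads (10 ug/mL final), 30 min dark, luminescence read.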
G9a block: qHTS Assay for Inhibitors of Histone Lysine Methyltransferase G9a | Histone-lysine N-methyltransferase EHMT2 (Homo sapiens), Q96KQ7 | G9a H3K9 monomethylation, AlphaScreen, 2 h | Potency, µM (series often up to 102 µM), without a hit: at the highest dose activity, negative = inhibition, most hits filed as inhibitors | actives 8.8% (n = 350,000); also: % is scaled to controls: 0 for no effect and ±100 for the full control effect; nearly all actives have a fitted effect of over 75% in size
Target sequence (Q96KQ7 913-1193 limits assumed): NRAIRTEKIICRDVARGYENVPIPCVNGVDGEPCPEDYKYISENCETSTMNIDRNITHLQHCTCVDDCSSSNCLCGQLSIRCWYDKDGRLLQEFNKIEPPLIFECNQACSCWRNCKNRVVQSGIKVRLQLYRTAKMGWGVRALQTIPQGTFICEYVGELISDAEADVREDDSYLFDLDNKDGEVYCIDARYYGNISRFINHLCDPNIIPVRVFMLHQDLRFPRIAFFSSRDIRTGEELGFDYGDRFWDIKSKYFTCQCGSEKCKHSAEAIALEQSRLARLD
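Using a bead-based AlphaScreen, monomethylated H3K9 product from 2 h room-temperature reactions (G9a 20 nM, peptide 500 nM, SAM 20 uM) was detected with 0.5 ug/mL rabbit anti-H3K9me1 antibody.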
PLK1 PBD inh: qHTS for Inhibitors of PLK1-PDB (polo-like kinase 1 - polo-box domain): Primary Screen. Serine/threonine-protein kinase PLK1 (Homo sapiens), P53350. Plk1 PBD binding of FITC phosphopeptide, fluorescence polarization. Potency, µM, for inactives: max response, negative = inhibition, actives largely listed as inhibitors. actives 2.8% (n = 360,000); also: series mostly up to about 57 µM; % is scaled to controls: 0 for no effect and ±100 for the full control effect; nearly all actives have a fitted effect of over 65% in size
Sfp PPTase inh: qHTS Assay for Inhibitors of Bacillus subtilis Sfp phosphopantetheinyl transferase (PPTase); actives 3.5% (n = 310,000); AID 1490, 2009; Potency, µM, for inactives: largest response in the series, negative = inhibition, most hits filed as inhibitors; Biochemical Sfp PPTase activity, qHTS;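 also: the enzyme is Sfp with the accession as filed and its product quenches rhodamine fluorescence; 0% = enzyme reaction without inhibitor and -100% = no enzyme wells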
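Reaction rates are the 30-min fluorescence difference (ex 525, em 598 nm) in wells containing 15 nM Sfp, 5 uM rhodamine-CoA and 12.5 uM BHQ-2-YbbR at pH 7.6 with 10 mM MgCl2.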
Starred values were filed as active, the others as inactive; ? = inconclusive; . = not tested or not shown; ! = not active in a repeat; [ ] = remark or other dose. Calls follow the shape of the dose curve; as a rule, active = well fitted curve in the direction sought with a large enough effect; inconclusive = small, poorly fitted or top-dose-only effect, or another doubt; inactive = no such curve, though single readings can be large; an effect the other way counts as inactive or inconclusive. Potency is read from the fitted curve at half-maximal effect.

SMILES	BAZ2B inh	JMJD2A Tudor	HP1b binding inh	G9a block	PLK1 PBD inh	Sfp PPTase inh
COc1cc(/C=C/C(=O)O)cc(S(=O)(=O)N2CCCc3ccccc32)c1OC	-19%	-9%[11.4 µM]	-15%	?	27µM*	7%
CC(=O)c1ccc(N2CCN(CC(=O)Nc3ccccc3C(=O)NC3CC3)CC2)c(F)c1	9%	-11%	34%	22%[12.7 µM]	-12%	.
Cc1cccc(NC(=O)CSc2nnc(-c3cnccn3)n2Cc2ccco2)c1	-32%	-20%	14%	9%[12.7 µM]	-15%	-2%
C=CCNCCOCCSc1ccc(Cl)cc1	?	3.2µM*	?	7.9µM*	0%	-13%
CCOc1ccc(CNCc2c(C(=O)O)n(Cc3ccccc3F)c3cc(OC)ccc23)cc1	-33%	-35%	-2%	-24%[59 µM]	.	.
CCCCC(CC)C/C=C1\CC(C(=O)OCC)Oc2ccccc21 (stereo unspecified) (tested in a mixture with another compound)	.	.	.	67%	.	10%
O=C(Nc1nc(-c2ccccc2)cs1)c1cccc([N+](=O)[O-])c1	40µM*	?	-26%	32µM*	-9%	0%
Cc1c(C(=O)Nc2ccncc2)sc2nc(-c3ccccc3)cn12	?	?	30%	?	-8%	-2%
CC(CNC(=O)Cn1ncc2c3ccccc3n(Cc3cccc(Cl)c3)c2c1=O)c1ccccc1 (stereo unspecified)	-21%	?	4%	6%[59 µM]	.	.
Cc1cccc(S(=O)(=O)NNC(=O)Cc2cccn2C)c1	-28%	40µM*	-30%	50µM*	27µM*	12%
COC(=O)C1(C(=O)OC)Cc2conc2[C@H]1c1ccccc1	.	.	.	.	.	-4%
CCNC(=S)N/N=C/c1sccc1C	-30%	.	.	11%	.	13%
CCOc1ccc(C(=O)N/N=C(\c2ccccc2)c2ccccn2)cc1	79µM*	-34%	15%	7%[59 µM]	-4%	-14%
CC1=NN(C(C#N)c2ccccc2C)C(C)(C)C1 (stereo unspecified)	-14%	1%	44%	1%	-3%	18%
CC(=O)N1CCCc2cc(S(=O)(=O)N3CCC(C(=O)NCc4ccc(N(C)C)cc4)CC3)ccc21	-8%	?	8%[57 µM]	?	.	.
Cc1[nH]c2ccccc2c1C1C(c2ccccc2)=NN=C(C(C)C)N1O (stereo unspecified)	-31%	-34%	1%	6.3µM*	-12%	-1%
O=C(NC(Cc1ccccc1)c1nc2ccccc2[nH]1)C1CC(=O)N(c2ccc3c(c2)OCCO3)C1 (stereo unspecified)	?	?	35%	13µM*	3%	?
NS(=O)(=O)c1ccc(-c2ccc(/C=C3\C(=O)Nc4ccccc43)o2)cc1	-38%	.	.	.	.	12%
NC(=O)CSc1nnc(-c2ccco2)n1-c1ccccc1	-9%	7%	58%	19%[0.501 µM]	-5%	7%
CCN(C(=O)CSc1nnc(SC)s1)c1c(N)n(Cc2ccccc2)c(=O)[nH]c1=O	-1%	6%	67%	1%[12.7 µM]	6%	.
N#Cc1c(SCC(=O)Nc2nncs2)sc2c(O)cc(=O)[nH]c12	10µM*	25µM*	?	?	?	14µM*
C=CC(C)n1c(Br)nc2c1c(=O)[nH]c(=O)n2C (stereo unspecified)	-3%	-2%	30%	?	-1%	7%
Cc1cccc(C)c1OCCCCn1c(C2CC(=O)N(c3ccc(F)cc3)C2)nc2ccccc21 (stereo unspecified)	-15%	?	16%	14µM*	.	.
O=C(N/N=C/c1ccc(OC2CSC2)cc1)c1ccccc1	-8%	-2%	19%	5%[59 µM]	1%	-11%
COC(=O)c1ccccc1NC(=O)CN(c1ccccc1)S(=O)(=O)N(C)C	.	5%	30%	.	-2%	.
SMILES	BAZ2B inh	JMJD2A Tudor	HP1b binding inh	G9a block	PLK1 PBD inh	Sfp PPTase inh
CCc1ccc(N=C2NC(=O)/C(=C/c3ccc(OCC(=O)O)c(OC)c3)S2)cc1	7.1µM*	28µM*	45µM*	.	?	12%
O=C(CN1C(=O)C2C3C=CC(C4CC34)C2C1=O)OCC(=O)c1ccccc1 (stereo unspecified)	3%	-15%	29%	6%[59 µM]	-16%	2%
CC(=O)N1CCc2c(sc(NC(=O)C3CC3)c2-c2nc3ccccc3s2)C1	6%	-18%	43%	?	?	45µM*
O=c1[nH]c2ccc(Br)cc2c(-c2ccccc2)c1CN1CCOCC1	-11%	?	13%	50µM*	?	-11%
Cc1c(C(=O)N(C)C)sc2c1c(=O)n(-c1ccc(Cl)c(Cl)c1)c(=O)n2CC(=O)N1CCCCC1C (stereo unspecified)	-11%	-22%	-3%	2%[59 µM]	.	.
O=C(CSc1ccc(Cl)cc1)Nc1nnc(-c2cccc([N+](=O)[O-])c2)s1	-8%	-10%	56%	40µM*	-6%	-21%
COc1ccccc1-n1c(SCC(=O)NC2CCS(=O)(=O)C2)nc2cc([N+](=O)[O-])ccc21 (stereo unspecified)	-2%	-17%	0%	19%[59 µM]	0%	11%
CCn1c2ccccc2c2cc(CNCc3ccc(OC)cc3OC)ccc21	45µM*	?	?	40µM*	4%	22µM*
CCN(Cc1ccccc1)C(c1cc2cc(C)ccc2[nH]c1=O)c1nnnn1CCOC (stereo unspecified)	.	?	21%	?	-15%	-7%
CC(=O)N1CCN(S(=O)(=O)c2ccc(S(=O)(=O)NC3CCCCC3)cc2)CC1	-2%	-14%	22%	50µM*	-10%	8%
O=C(O)[C@@H]1C[C@H](C(=O)O)N1	.	4%	17%	12µM*!	.	-25%
CC(C)Sc1nc2[nH]ncc2c(=O)[nH]1	-29%	-2%	32%	35µM*	-10%	50µM*
CCSc1nnc(Cc2cc(=O)[nH]c(=O)[nH]2)n1-c1cccc(C)c1	-2%	-20%	52%	?	-3%	2%
CCC(C)N(C(=O)CN1C(=O)NC2(CCc3ccccc32)C1=O)C1CCS(=O)(=O)C1 (stereo unspecified)	2%	-13%	5%	?	-12%	.
CC(C)CNC(=O)C1C(=O)Nc2ccccc2C(=O)N1C1CCCCC1 (stereo unspecified)	.	.	.	.	-10%	.
COc1cccc(CNCCSc2nnnn2C)c1	1%	-4%	55%	56µM*	-1%	-7%
COc1cc2c(cc1OC)C(c1ccccc1[N+](=O)[O-])N(C(C)=O)CC2 (stereo unspecified)	6%	-16%	13%	-2%[0.501 µM]	-11%	45µM*
